Compounds without any hit were thinned out: in the full panel of roughly 79,000, 15% have a hit. A number with no mark means an inactive call. The source made the active and inactive calls. Cut-off read from the data, not from the text of the source: active = growth inhibition above about 70%; inactive = the rest.
Legend:
[1] = NCI Yeast Anticancer Drug Screen. Data for the rad50 strain (AID 155);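 note: 0% = growth of vehicle-only cultures of the same strain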; conditions: S. cerevisiae rad50 strain growth inhibition; at 50.0 µM; hits give high values
How it was run: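 Readout: growth inhibition relative to vehicle-treated cultures. Compound exposure was carried out in a genetically defined yeast strain deficient in DNA damage repair.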

[2] = NCI Yeast Anticancer Drug Screen. Data for the mec2-1 strain (AID 157); conditions: S. cerevisiae mec2-1 strain, at 50.0 µM, hits give high values
How it was run: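 Test agents were screened against the mec2-1 yeast strain, with defined DNA repair or cell cycle alteration. Growth was scored as inhibition against vehicle-only controls.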

[3] = NCI Yeast Anticancer Drug Screen. Data for the sgs1 mgt1 strain (AID 161);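 note: 0% = growth of cultures given vehicle only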; conditions: S. cerevisiae sgs1 mgt1 strain, at 50.0 µM, hits give high values
How it was run: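 Test agents were incubated with a DNA-repair-mutant yeast strain. Growth was then read and compared against vehicle-treated controls.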

[4] = NCI Yeast Anticancer Drug Screen. Data for the cln2 rad14 strain (AID 165);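 note: 0% = growth equal to vehicle treated cultures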; conditions: S. cerevisiae cln2 rad14 strain, at 50.0 µM, hits give high values
How it was run: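 Growth of compound-exposed yeast (cln2 rad14 genotype) measured and expressed as inhibition relative to vehicle.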

[5] = NCI Yeast Anticancer Drug Screen. Data for the bub3 strain (AID 167); conditions: S. cerevisiae bub3 mutant strain, at 50.0 µM, hits give high values
How it was run: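 Readout: yeast growth inhibition, expressed relative to vehicle-only wells. The test organism is a mutant strain from a panel with lesions in DNA repair or checkpoint genes.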

[6] = NCI Yeast Anticancer Drug Screen. Data for the mlh1 rad18 strain (AID 175); conditions: S. cerevisiae mlh1 rad18 strain growth inhibition; at 50.0 µM; hits give high values
How it was run: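 In this whole-cell yeast screen, a strain with altered DNA damage repair is challenged with compound, and its growth is measured against matched vehicle-treated controls.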

Structure (SMILES)	growth inhibition [1] [%]	growth inhibition [2] [%]	growth inhibition [3]	growth inhibition [4]	growth inhibition [5]	growth inhibition [6]
Cc1ccc(C)o1	-5.3	5.5	-8.65%	-12.2%	-1.1%	2.6%
C/C=C\CCCCC	13.8	9.4	15.4%	24.1%	34.6%	10.9%
CC1(C)OC(=O)C=C([O-])O1.CC1(C)OC(=O)C=C([O-])O1.O=c1c(O)c(-c2ccc([O-])cc2[O-])oc2cc(O)cc(O)c12.[Ti+4]	-45.6	9.05	-29.4%	-7.85%	-4.55%	-16.2%
O=C(Nc1ccccc1)n1cc(-c2ccccn2)c(N2CCOCC2)n1	-4.6	-11.1	6.15%	-64.5%	-12.9%	-14.4%
CC(=N\NS(=O)(=O)c1ccc(C)cc1)/C(C)=N/NS(=O)(=O)c1ccc(C)cc1	25.3	-1.9	12.8%	0.85%	0.95%	-8.3%
CCC(/C=C/c1ccccc1)=N\NC(=O)c1ccc(Cl)cc1	16.2	5.5	7.5%	1.7%	19.9%	7.95%
O=C(O)CCC(=O)Nc1ccccc1C(=O)O	-1.15	11.8	-8.15%	0.15%	5.6%	-4.5%
Cc1cccc(C)c1NC(=O)CNc1ncccn1	-14.3	1	3.7%	-4.7%	19.1%	4.65%
c1ccc(C2(c3ccccc3)SC2(c2ccccc2)c2ccccc2)cc1	-13.9	-7.75	-11.1%	-24.1%	2.15%	-6.65%
CCO/C(=C/[S+](C)C)c1ccccc1	0.55	-4.4	-19.9%	2.95%	9.3%	5.35%
Nc1ccc([N+](=O)[O-])c(C(=O)O)c1	-10.2	-26.9	-15%	15.9%	-15.1%	-6.9%
COc1ccc(CN2CCCN(Cc3ccc(OC)cc3OC)C2c2ccccc2)c(OC)c1	19.6	6.9	8.05%	17.9%	-4.6%	14.8%
CCCC(=O)Oc1ccc(Br)cc1	6.6	-22.4	-5.25%	12.8%	-17.9%	20.9%
OCC[N+]12CCCN1CCC2	-15.4	-27	-21.4%	-12.9%	-15.3%	-30.4%
C[N+](C)(C)Cc1cc2ccccc2c2ccccc12	-23	-8.9	-18.8%	-9.55%	-8.35%	20.1%
CN1C(=O)c2ccccc2C(O)(c2ccccc2)C1(O)c1ccccc1 (centres undefined)	-6.3	-20.9	-26.7%	12.2%	-12.2%	-38.9%
CC(=O)OCC(OC(C)=O)C1OC(OCc2ccccc2)C(OC(C)=O)C(OC(C)=O)C1OC(C)=O (centres undefined)	-10.1	-4.2	-17.6%	44%	-3%	-5.85%
Cc1c2oc3c(C)ccc(C(=O)NCCc4ccccn4)c3nc-2c(C(=O)NCCc2ccccn2)c(N)c1=O	5.9	-8.05	4.05%	4.9%	-5.45%	-6.9%
COc1ccc2nccc(N)c2c1	31.9	-7.95	15.1%	11.5%	-8.05%	20.9%
CC12CC(=O)C3C(CCC4=CC(=O)CCC43C)C1CC=C2CC(=O)O (centres undefined)	-4.8	1.15	-23.4%	-3.85%	-5.15%	-11.2%

Structure (SMILES)	growth inhibition [1] [%]	growth inhibition [2] [%]	growth inhibition [3]	growth inhibition [4]	growth inhibition [5]	growth inhibition [6]
Nc1ccn(C2OC(CCl)C(O)C2O)c(=O)n1 (centres undefined)	17.2	3.2	-4.15%	4.1%	-39.9%	-36.1%
O=C(C[n+]1cccc(C(=O)Nc2ccccc2)c1)Nc1ccc(Cl)cc1	-2.65	-0.7	-2.35%	0.35%	6.7%	7.35%
O=C1CCCC/C1=C\c1ccc([N+](=O)[O-])cc1	28.4	27.9	29.4%	10.1%	21.8%	40.4%
CCCCCCCCCCCCCCCc1c(NC(C)(CC)[P+](=O)O)c(=O)n(C)n1C (centres undefined)	-41.5	-32.5	-7.45%	-29.9%	-12.2%	-18.8%
CC(O)C1OC(n2cnc3c(=O)[nH]cnc32)C(O)C1O (centres undefined)	-9.45	-24.9	-0.65%	-0.85%	-7.05%	-22.9%
CC1(C)N=C(N)N=C(N)N1c1cccc(CCC(=O)Nc2cccnc2)c1	19.4	1.4	5.2%	9.05%	-4.5%	-6.3%
COC(=O)C1C(=O)C2CCC1C(=O)C2C(=O)OC (centres undefined)	1.95	-2.8	16.4%	4.1%	9.75%	22.7%
O=C(CN1CCOCC1)Nc1ccc(S(=O)(=O)c2ccc([N+](=O)[O-])cc2)cc1	52.3	15	99.3% (active)	98.3% (active)	96.7% (active)	26.1%
COC(=O)c1ccc(NCC2=CC(=O)c3ccccc3C2=O)cc1	46.9	38	59%	48.4%	54%	88% (active)
NC(=NC1CCCCC1)c1ccc(C(=O)OCC2CCCCC2)cc1	39.2	12.6	45.5%	19.9%	21.8%	26.4%
CC(=O)Nc1ccc(S(=O)(=O)N/N=C/c2ccc3c(c2)OCO3)cc1	4.85	-20.2	2.55%	2.15%	-33.7%	-20.5%
CC1=C(C(=O)O)CCc2ccccc21	40.7	-11.5	19.9%	13.7%	15%	36.8%
CC1=CCS(=O)(=O)C1	22.4	1.55	12.2%	10.3%	-4.1%	29%
O=C(OCCCl)C1CC2C=CC1C2 (centres undefined)	-4.5	-10.1	3.85%	8.25%	-7.2%	-3.4%
O=C1CCC2CCC1C2 (centres undefined)	10.1	-16.6	-41.3%	15.8%	-36.7%	-28.3%
N[C@@H]1CCCC[C@H]1O	-0.35	-5.5	-8.7%	-24.9%	-5.9%	-16.1%
COc1ccc(-c2cc(-c3ccccc3)c(C#N)c(=O)[nH]2)cc1	22.9	5.85	17.4%	17%	6.3%	21%
Nc1c2c(nn1-c1ccccc1)C(=O)N(CCc1ccccc1)C2	0.25	14.2	-6.05%	-0.65%	-3.25%	-1.4%
Cc1c(C)c(O)c2c(c1C)C(C)C(=O)OC2=O (centres undefined)	1.2	-37.8	-13.2%	10%	-19.3%	-0.15%

From PubChem BioAssay (NCI)
